Data taken from ChEMBL document CHEMBL4513146, “CO-ADD screening of Karazin Kharkiv National University (Ukraine) compounds”.
Entries with a potency or affinity are not part of this list.

Tests used:
Staphylococcus aureus = conditions: Concentration 32 ug.mL-1;; ASSAY_TEST Inhibition of Bacterial Growth; detection method Absorption (OD600); MEDIA CAMHB; plate type 384well; NBS; CORNING #3640; time 18 hr
Escherichia coli = conditions: Concentration 32 ug.mL-1;; ASSAY_TEST Inhibition of Bacterial Growth; detection method Absorption (OD600); MEDIA CAMHB; plate type 384well; NBS; CORNING #3640; time 18 hr

Row | SMILES | Inhibition (Staphylococcus aureus) [%] | Inhibition (Escherichia coli) [%]
1 | COc1ccc(N2CCN(C(=O)Cn3nc4c(Oc5cccc(C)c5C)nccn4c3=O)CC2)cc1 | 7.43 | -1.11
2 | CCc1ccccc1Sc1nccn2c(=O)n(CC(=O)NCc3cccs3)nc12 | 6.5 | -12.39
3 | CCc1nnc2ccc(S(=O)(=O)N(Cc3ccc(OC)c(F)c3)c3ccccc3)cn12 | -14.1 | -2.03
4 | COc1ccc(OC)c(NC(=O)Cn2nc3c4cc(-c5ccc(C)c(C)c5)nn4ccn3c2=O)c1 | 0.06 | -4.32
5 | CC(C)c1ccc(N(Cc2ccccc2F)S(=O)(=O)c2cccn3cnnc23)cc1 | 2.39 | -0.79
6 | COc1ccc(-c2cc3c4nnc(SCC(=O)Nc5ccc(C#N)cc5)n4ccn3n2)cc1 | -3.8 | -6.47
7 | CCc1nnc2ccc(S(=O)(=O)N(Cc3ccc(F)cc3)c3ccccc3)cn12 | -1.95 | -12.51
8 | O=C(Cn1nc2ccc(C(=O)NCc3ccccc3)cn2c1=O)Nc1ccc2c(c1)OCO2 | 7.86 | -0.58
9 | CCOc1ccc(-n2ccn3c(SCC(=O)Nc4ccc(C)c(C)c4)nnc3c2=O)cc1 | -4.99 | -21.19
10 | CC1CCCN(c2nccn3c(=O)n(CC(=O)Nc4ccc5c(c4)OCO5)nc23)C1 (centres undefined) | -13.51 | -11.79
11 | CCOc1ccc(NC(=O)Cn2nc3c4cc(-c5ccc(C)c(C)c5)nn4ccn3c2=O)cc1 | -9.23 | 1.9
12 | O=c1n(Cc2nc(-c3ccc(Br)cc3)no2)nc2ccc(-c3ccccc3)nn12 | 5.03 | -5.77
